About 3,200 (25%) of roughly 13,000 compounds showed an effect of 50% or more. Some of the results follow.
test system: P. falciparum stage V gametocytes; parameters: BacTiter-Glo ATP luminescence viability of purified stage V gametocytes in 384-well plates, per cent inhibition versus DMSO; conditions: 48 h, 5 µM; inhibitor

Structure (SMILES)	% Inhibition
Fc1ccc(COc2ccc(Nc3ncnc4ccc(I)cc34)cc2Cl)cc1 [TCMDC-138628]	-1.956%
CSc1ccc(NC(=O)Nc2cc(C)nc3ccccc23)cc1 [TCMDC-139394]	23.44%
COc1ccc2c(=O)c(I)c(C)[nH]c2c1 [TCMDC-138141]	64.56%
CCN(CC)Cc1ccc(OC)c(-c2cc3c(-c4ccc(C(=O)O)c(C(C)C)c4)ccnc3[nH]2)c1 [TCMDC-135051]	59.03%
COc1ccc2nccc([C@@H](O)CN3CCC(NCCOc4ccccc4C(F)(F)F)CC3)c2c1 [TCMDC-140713]	37.87%
O=c1cc(NCCCNC(CNCCc2ccccc2)c2cc(Br)cc(Br)c2)[nH]c2ccccc12 (stereo not drawn) [TCMDC-140370]	-71.22%
COc1cc(NC(=O)c2c(-c3c(F)cccc3Cl)noc2C)c(OC)cc1Cl [TCMDC-123635]	20.08%
CCc1cc(NC(=O)Nc2ccnc3ccccc23)ccc1OC [TCMDC-139354]	1.366%
c1ccc(C(c2ccccc2)N2CCN(C(c3cccnc3)c3nnnn3C3CCCC3)CC2)cc1 (stereo not shown) [TCMDC-123571]	-4.144%
COc1cccc(-c2cccc(-c3ccc(NC(=O)c4ccc([N+](=O)[O-])o4)cc3)n2)c1 [TCMDC-124806]	99.55%
Cc1cccc(Nc2nc(N[C@@H]3CCCNC3)nc3cc[nH]c(=O)c23)c1 [TCMDC-134835]	-44.23%
CN1CCN(CC(=O)Nc2ccc(-c3cccc(-c4nc5ccc(C(F)(F)F)cc5[nH]4)c3)cc2)CC1 [TCMDC-136981]	72.32%
COc1ccc(-c2nc(NC(=O)Cc3coc4cc(OC)ccc34)sc2C)cc1 [TCMDC-124497]	27.62%
O=C(Nc1nc2cc(S(=O)(=O)NCc3ccc(Cl)c(Cl)c3)ccc2n1CCCn1ccnc1)c1ccc(Cl)cc1 [TCMDC-141625]	-7.697%
CCCOc1ccc(OCCCON2C(N)=NC(N)=NC2(C)C)cc1 [TCMDC-131737]	9.517%
Cc1cccc2nc(-c3ccc(-c4ccc(CNCCCN5CCCC5=O)cc4)s3)[nH]c12.O=C(O)C(F)(F)F [TCMDC-132755]	11.61%
Cc1cccc(Cn2ccc3c4c(N)nc(N)nc4ccc32)c1 [TCMDC-137814]	60.36%
CC(=O)Oc1cc(C)ccc1C1CCN(CCCCNC(=O)c2ccc(NC(=O)c3ccc(Cl)cc3)cc2)CC1 [TCMDC-138630]	-17.17%
CCn1c(-c2nonc2N)nc2cnc(Oc3cccc(NC(=O)c4ccc(OCCN5CCCCC5)cc4)c3)cc21 [TCMDC-135778]	-14.59%
Nc1nccc2ccc(-c3ccsc3)cc12 [TCMDC-133431]	53.31%
CN1CCC(NCc2ccc(-c3ccc(S(=O)(=O)NCc4ccccc4)cc3)cc2)CC1 [TCMDC-132227]	101.8%
Cc1nc(-c2cccc(NCc3ccccc3)c2)[nH]c1C [TCMDC-133419]	-26.98%
CCCN(CCC)C(=O)c1cc(-c2cccc(C)c2)nc2ccccc12 [TCMDC-124452]	-15.82%

Structure (SMILES)	% Inhibition
O=C1NC(=S)N/C1=C/C=C/c1ccc([N+](=O)[O-])o1 [TCMDC-125757]	95.66%
C(=C(c1cccs1)c1cccs1)c1ccc(CNC2CCN(Cc3ccccc3)CC2)cc1 [TCMDC-138647]	92.91%
CCN(CC)CCN(Cc1ccc(-c2ccc(C(F)(F)F)cc2)cc1)C(=O)Cn1c(CCc2ccccc2F)nc(=O)c2ccccc21 [TCMDC-141012]	52.86%
COc1ccc(CN2CCCN(Cc3cccc(NC(=O)c4cc5ccccc5s4)c3)CC2)cc1 [TCMDC-141867]	-63.54%
O=C(/C=C/c1ccc(Cl)c(Cl)c1)NCC1CCC(CN2CCC(c3c[nH]c4ccccc34)CC2)CC1 (stereo not drawn) [TCMDC-139484]	1.039%
COc1ccc(CNc2nc(NCCc3ccccc3)c3cc(OC)c(OC)cc3n2)cc1OC [TCMDC-132019]	85.76%
NC(N)=NC(=O)Nc1cc(Cl)c(Cl)c(Br)c1 [TCMDC-137463]	-17.34%
CN1CCN(CCCN(Cc2cccc(-c3ccc(CNC4CCCC4)cc3)c2)C(=O)CCC2CCCC2)CC1 [TCMDC-140750]	98.64%
CCCC(C)NC(=O)[C@H](CC1CCCCC1)NC(=O)c1ccc(O)c(-c2cccc(C(F)(F)F)c2)c1 (stereo partly shown) [TCMDC-140808]	13.25%
O=C(Nc1ccnc(-c2cccnc2)n1)c1cc(C(F)(F)F)cc(C(F)(F)F)c1 [TCMDC-124516]	40.18%
Cc1cc(=O)c(-c2ccc(OCc3ccc(OC(F)(F)F)cc3)cc2)c(C)[nH]1 [TCMDC-132123]	25.03%
Cc1[nH]c(C)c(-c2ccc(OCc3ccc(OC(F)(F)F)cc3)nc2)c(=O)c1Cl [TCMDC-135271]	11.85%
CN(C)CCN(C)Cc1ccc(-c2ccc3c(Nc4ccc(F)cc4Cl)ccnc3c2)o1 [TCMDC-138447]	57.57%
COc1cc(Nc2nccc(N3CCC(NC(=O)c4cccc(NC(C)=O)c4)C3)n2)cc(OC)c1OC (stereo not shown) [TCMDC-133622]	-17.51%
O=C(NCCN1CCCCC1)c1cccc(Nc2nccc(Nc3ccc(Oc4ccccc4)cc3)n2)c1 [TCMDC-138603]	19.36%
O=C(NC1CCCCCC1)[C@@H]1CCCN1C(=O)c1ccc(O)c(-c2ccc(Cl)c(Cl)c2)c1 [TCMDC-140843]	28.6%
N#Cc1ccc(N[C@@H](CC2CCCCC2)C(=O)NCc2cc(Cl)cc(Cl)c2)c2ccccc12 [TCMDC-136626]	13.09%
CCOc1c(C)cc(C(F)(F)F)cc1CNCCCNc1cc(=O)c2ccccc2[nH]1 [TCMDC-141046]	-34.36%
Cc1ccccc1-c1cc(=O)c2cc(NC(=O)c3cccs3)ccc2o1 [TCMDC-124947]	11.18%
CC(C)c1ccc(NC(=O)Nc2ccc(Cn3ncc(N4CCCNCC4)c(Cl)c3=O)cc2)cc1 [TCMDC-133325]	-40.87%
Cc1cccc2nc(-c3ccc(-c4ccc(NC(=O)CN5CCN(C)CC5)cc4)s3)[nH]c12 [TCMDC-136987]	-6.57%
Cc1ccc(NS(=O)(=O)c2ccc(-c3ccccc3)cc2)c(Cn2cnc(N3CCCNCC3)cc2=O)c1 [TCMDC-133150]	3.416%
CCN1CCC(N(Cc2ccc(-c3ccc(C(F)(F)F)cc3)cc2)C(=O)Cn2c(CCc3cccc(F)c3F)cc(=O)c3c2CCCC3)CC1 [TCMDC-141326]	67.51%

Structure (SMILES)	% Inhibition
COc1cccc(NC(=O)Nc2ccc(-c3oc(C(=O)NCC(c4ccccc4)N(C)C)cc3-c3ccncc3)cc2)c1 (stereo not drawn) [TCMDC-135783]	-10.27%
O=C(NCCCCN1CCC(c2c[nH]c3ccccc23)CC1)c1sc(-c2ccc(C(F)(F)F)cc2)nc1CO [TCMDC-138780]	-12.54%
Nc1nc(N)c2c(ccc3c2ccn3C2C=CCCC2)n1 (stereo not shown) [TCMDC-137861]	26.32%
CN1CCN(C(C(=O)NCc2cc(Cl)cc(Cl)c2)c2ccc(NC(=O)Nc3ccccc3)cc2)CC1 (stereo not drawn) [TCMDC-135287]	18.98%
O=C(Nc1cc(C(F)(F)F)cc(C(F)(F)F)c1)NC(CCCN1CCC2(CC1)OCc1ccccc12)c1ccc(Cl)c(Cl)c1 (stereo not drawn) [TCMDC-141899]	-60.02%
Cn1cnc(CCNC(=O)c2ccc(-c3ccc(-c4nc5cc(C(F)(F)F)ccc5[nH]4)s3)cc2)c1 [TCMDC-132500]	-12.71%
Cc1cc(C(=O)CSc2nc3ccccc3n2-c2ccccc2)c(C)n1C1CCS(=O)(=O)C1 (stereo not shown) [TCMDC-124855]	-17.36%
Cc1ccc(Nc2nc3cc(N(C)c4ccnc(Nc5cccc(CS(C)(=O)=O)c5)n4)ccc3o2)cc1 [TCMDC-141956]	-42.21%
Cc1nc(Nc2ccncc2)cc(-c2ccncc2)n1 [TCMDC-124589]	-12.99%
C[C@H](Cc1ccc(OCCCCCCOc2ccc(C[C@@H](C)N[C@H](C)c3ccccc3)cc2)cc1)NC[C@H](O)c1cccc(Cl)c1 [TCMDC-131564]	103.4%
CCn1c(-c2nonc2N)nc2c(-c3cccc(NC(=O)Nc4ccc(Cl)cc4)c3)ncc(OCCCN)c21 [TCMDC-136152]	102.5%
CNC(=O)C(C)N(c1ccc(Cl)cc1)c1nc(C(C)(C)C)cs1 (stereo not drawn) [TCMDC-125380]	52.18%
Cc1cc(C2CCN(CCCCNC(=O)c3ccc(NC(=O)c4ccc(Cl)cc4)cc3)CC2)c(C)cc1OCc1nccn1C [TCMDC-138326]	1.081%
COc1c(C2CCN(CCCCNC(=O)c3ccc(-c4ccc(C#N)cc4)cc3)CC2)ccc2c1C(C)(C)CCC2(C)C [TCMDC-135481]	92.96%
CCNc1cc(C(=O)N[C@@H](Cc2ccccc2)[C@H](O)CN[C@@H]2CCc3ccccc32)cc(N2CCCCS2(=O)=O)c1 [TCMDC-134706]	14.74%
CN(C)Cc1ccc2cc(NC(=O)c3ccc(-c4ccc(Cl)cc4)cc3)ccc2c1 [TCMDC-134694]	77.36%
Cc1cccc(Nc2nccc(NCC(O)c3ccc(C(F)(F)F)cc3)n2)c1 (stereo not shown) [TCMDC-136592]	-12.82%
O=C(Nc1ccccc1)Nc1cccc(-c2cccc(-c3nc4ccc(F)cc4[nH]3)c2)c1 [TCMDC-133154]	-14.02%
COc1ccc(CCn2c(=N)c(C(=O)NCc3ccccc3)cc3c(=O)n4cccc(C)c4nc32)cc1 [TCMDC-124473]	6.095%
Cl.Oc1cccc(Nc2nc(NCC3CCCO3)c3ccccc3n2)c1 (stereo not shown) [TCMDC-123641]	-25.34%
c1ccc2c(c1)ncn2-c1ccnc(Nc2ccncc2)n1 [TCMDC-138908]	15.51%

Reference: article PMC4552634, “A New Set of Chemical Starting Points with Plasmodium falciparum Transmission-Blocking Potential for Antimalarial Drug Discovery” (PLoS ONE, 2015)
